Compound activity as filed in PubChem.
Hits are enriched below; roughly 1.8% of the tested compounds scored in any of these assays.
Myeloid diff 2 = promotes myeloid progenitor differentiation; 360,000 tested, 1% active; ER-HoxA9 myeloid progenitors, lysozyme-GFP differentiation, flow cytometry; calls only at 10 µM; AID 624256;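 active = normalized GFP-positive differentiation at or above the plate's own cutoff, the solvent-only control mean plus 3 SD; inconclusive = no clear call, values can overlap the other calls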;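 note: cells exposed to compound for four days before flow analysis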
RPL19A TOR yeast = yeast TOR pathway RPL19A-GFP modulation; S. cerevisiae RPL19A-GFP strain, flow cytometry, 3 h; active compounds read low; percent response vs DMSO, % at 10 µM; 330,000 tested, 0.3% active; AID 2025;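 active = percent response vs DMSO below 50%; inconclusive = fewer than 70 events counted for the yeast strain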;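 note: median channel GFP fluorescence of the barcoded RPL19A-GFP strain; ratio of sample median GFP to plate DMSO average so 100% = DMSO; lower means less RPL19A-GFP as with rapamycin TOR inhibition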
LAP4-GFP MLPCN = yeast TOR pathway LAP4-GFP modulation | 320,000 tested, 0.34% active | GFP response vs DMSO, % at 10 µM | S. cerevisiae LAP4-GFP multiplex, flow cytometry GFP, 3 h; median GFP as percent of DMSO wells;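 active = GFP response vs DMSO above a set limit, about the screen mean plus 3 SD, cut at about 150% in these data; inconclusive = under 70 cell events counted for the yeast strain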
AGP1-GFP MLPCN = yeast TOR pathway AGP1-GFP modulation | S. cerevisiae AGP1-GFP multiplex flow cytometry, 3 h; GFP as percent of DMSO wells | GFP response vs DMSO, % at 10 µM | 320,000 tested, 0.02% active;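 active = GFP response relative to DMSO above a set limit, near screen average plus 3 SD, cut at about 150% in these data; inconclusive = fewer than 70 cells counted for the yeast strain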;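 note: median GFP channel fluorescence of the gated AGP1 strain per well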
MEP2 TOR yeast = alters MEP2-GFP fluorescence in TOR pathway yeast screen; S. cerevisiae MEP2-GFP strain, flow cytometry GFP, 3 h; 100% = DMSO control level; GFP response vs DMSO, % at 10 µM; 330,000 tested, 0.51% active; AID 2016;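 active = GFP response versus DMSO above a set limit, roughly screen mean plus 3 SD, cut at about 180% in these data; inconclusive = fewer than 70 cells counted for a yeast strain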;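 note: median GFP fluorescence of the barcode-gated MEP2-GFP cells per well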
CIT2 TOR yeast = modulators of TOR pathway CIT2-GFP in S. cerevisiae. S. cerevisiae CIT2-GFP strain, flow cytometry, 3 h; 100 means same as DMSO wells. GFP response vs DMSO, % at 10 µM. 320,000 tested, 0.065% active. AID 2029;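 active = GFP response relative to DMSO above a set limit, near the screen mean plus 3 SD, cut at about 150% in these data; inconclusive = Fewer than 70 cells measured for a yeast strain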;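 note: ratio of well median GFP fluorescence to mean of DMSO wells on the plate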
LAP4 cherry2 = reconfirmed LAP4-GFP TOR pathway modulator in yeast; 590 tested, 20% active; shares compounds with LAP4-GFP MLPCN; GFP response vs DMSO, % at 10 µM; S. cerevisiae LAP4-GFP strain, flow cytometry GFP, 3 h;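 active = GFP signal as percent of the solvent control above about 150%, meaning raised reporter expression, limit read from the data; inconclusive = fewer than 70 cells counted in the well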;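 note: ratio of well median GFP fluorescence to plate DMSO mean so 100% = DMSO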
MEP2 cherry2 = reconfirmed MEP2-GFP TOR pathway modulator in yeast; GFP response vs DMSO, % at 10 µM; 590 tested, 10% active; AID 2622; shares compounds with LAP4-GFP MLPCN; S. cerevisiae MEP2-GFP strain, flow cytometry GFP, 3 h;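 active = GFP signal above 150% of the solvent control wells, that is a rise of more than half; inconclusive = fewer than 70 yeast cells counted in the well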;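 note: median channel GFP fluorescence of all gated yeast cells per well; ratio of median GFP to plate DMSO average so 100% = DMSO level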
RPL19A-GFP pick2 = yeast RPL19A-GFP TOR reporter modulation, second cherry pick | S. cerevisiae RPL19A-GFP strain, flow cytometry GFP, 3 h; active compounds read low; 100% means same as DMSO wells | AID 2623 | GFP response vs DMSO, % at 10 µM | 590 tested, 3% active | shares compounds with LAP4-GFP MLPCN;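 active = under 65% GFP response relative to DMSO; inconclusive = yeast strain with under 70 measured events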;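 note: median GFP channel fluorescence per well over the all cells gate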
CIT2-GFP pick2 = reconfirmed modulator of CIT2-GFP TOR reporter in yeast | shares compounds with LAP4-GFP MLPCN | S. cerevisiae CIT2-GFP strain, flow cytometry GFP, 3 h; DMSO control wells read 100% | GFP response vs DMSO, % at 10 µM | 590 tested, 8% active | AID 2624;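 active = GFP response vs DMSO above about 150%, limit read from the data; inconclusive = fewer than 70 events counted for a yeast strain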;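 note: median green fluorescence per well over all gated yeast cells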
AGP1-GFP pick2 = reconfirmed modulator of AGP1-GFP TOR reporter in yeast. shares compounds with LAP4-GFP MLPCN. S. cerevisiae AGP1-GFP strain, flow cytometry GFP, 3 h. percent response vs DMSO, % at 10 µM. 590 tested, under 10 active;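 active = over 150 percent of DMSO response; inconclusive = yeast strain measured with under 70 events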;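 note: median GFP channel fluorescence over all cells without mother daughter split; sample median GFP divided by mean DMSO control so 100% equals DMSO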
Yeast autofluor = compound is autofluorescent in yeast s288c cells; shares compounds with LAP4-GFP MLPCN; S. cerevisiae s288c, 520 nm autofluorescence, flow cytometry, 3 h; active compounds read high; zero means same as solvent-only cells; fluorescence change (kMESF span) at 33 µM; 610 tested, under 10 active; AID 2757;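 active = fluorescence span over the dose series, or activity score, above about 33, limit read from the data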
An asterisk follows results filed as active; i = inactive; u = inconclusive; x = no result shown; + = active, no number.

SMILES	Myeloid diff 2	RPL19A TOR yeast	LAP4-GFP MLPCN	AGP1-GFP MLPCN	MEP2 TOR yeast	CIT2 TOR yeast	LAP4 cherry2	MEP2 cherry2	RPL19A-GFP pick2	CIT2-GFP pick2	AGP1-GFP pick2	Yeast autofluor
O=C(c1cccc(F)c1F)N1CCCc2ccccc21	i	106	90	96	108	100	x	x	x	x	x	x
CC1=NNC(=O)/C1=C\c1cn(-c2ccccc2)nc1-c1ccccc1	u	55	198*	81	84	x	x	x	x	x	x	2.4
O=C1/C(=C\c2ccc(O)c(O)c2)SC(=S)N1Cc1ccccc1	+	97	219*	44	409*	203*	x	x	x	x	x	33*
O=C1COc2ccc(C(=O)COC(=O)c3ccccn3)cc2N1	i	92	100	96	91	88	x	x	x	x	x	x
O=C(COc1ccccc1)NNC(=S)NC(=O)c1ccccc1	i	114	159*	102	97	96	x	x	x	x	x	2
COCCN(C(=O)COC(=O)c1ccc2c(c1)OCCO2)c1c(N)n(Cc2ccccc2)c(=O)[nH]c1=O	i	104	118	110	100	96	x	x	x	x	x	x
Cc1ccc(S(=O)(=O)N2CCOC2CNC(=O)C(=O)NCc2ccccn2)cc1 (stereo unspecified)	i	92	109	109	100	98	x	x	x	x	x	x
N=C1/C(=C\c2coc3ccccc3c2=O)C(=O)N=C2SC(c3ccncc3)=NN12	i	64	120	66	100	95	139	108	83	163*	82	18
CC[C@]1(c2ccccc2OC)ON(c2ccccc2C(F)(F)F)C1=O	x	93	118	81	100	85	150	120	103	118	110	0
O=C(Nc1ccc(F)c(Cl)c1)C1Cc2c(-c3ccc4c(c3)OCO4)ccnc2O1 (stereo unspecified)	i	x	x	x	x	x	x	x	x	x	x	x
O=C1N(c2ccccc2C(F)(F)F)O[C@@]1(c1ccccc1)C1CCCC1	i	96	110	99	92	105	109	105	106	113	101	-0.2
CCCNc1nc(C)cc(-c2cc(C(=O)Nc3ccccc3)on2)n1	i	100	104	89	94	94	102	108	97	101	104	x
COc1ccccc1NC(=O)CN(Cc1ccco1)C(=O)c1ccc(-n2nc(C)cc2C)cc1	i	113	105	108	109	113	x	x	x	x	x	x
O=C(CC(=O)N/N=C/c1ccccc1O)NCc1cccnc1	i	100	97	99	102	102	x	x	x	x	x	x
O=C1c2ccccc2C(=O)N1SC1CCCCC1	i	59	68	70	78	56	96	116	101	115	101	x
C=CCOc1cccc(C(=O)/C=C2/C(=O)Nc3ccccc32)c1	i	93	127	105	118	105	x	x	x	x	x	0
COC(=O)Cn1c2ccccc2c2nc(=O)cc(C)n21	i	94	97	100	96	94	x	x	x	x	x	x
CCN1CCc2c(OCC(=O)Nc3cccc(C)c3C)cccc2C1=O	x	96	97	94	97	91	x	x	x	x	x	x
Oc1c(Br)cc(Br)cc1C=Nc1ccc2c(c1)OCO2	i	91	152*	87	96	97	x	x	x	x	x	-0.11
COC(=O)C[C@H]1c2cc(F)ccc2S(=O)(=O)N1c1ccccc1	i	97	93	96	101	103	x	x	x	x	x	x
O=C(CSc1ccc(-c2ccccn2)nn1)Nc1ccc(F)cc1F	i	107	107	116	129	161*	100	103	101	98	98	x
O=C(CN1CCN(c2ccccc2F)CC1)c1c[nH]c2ccccc12	i	87	159*	110	174	94	100	97	99	105	102	x
CC(C)(C)c1ccc(C(=O)NCCC(=O)NNC(=O)COc2ccc(F)cc2)cc1	i	97	100	100	94	87	x	x	x	x	x	x
O=C(OCC(=O)N1CCN(C(=O)c2ccco2)CC1)c1cc(-c2ccc(Cl)c(Cl)c2Cl)nc2ccccc12	i	80	122	114	118	99	x	x	x	x	x	-0.3
Clc1ccccc1C1=Nn2c(nnc2-c2ccco2)SC1	i	97	120	101	107	99	x	x	x	x	x	x
SMILES	Myeloid diff 2	RPL19A TOR yeast	LAP4-GFP MLPCN	AGP1-GFP MLPCN	MEP2 TOR yeast	CIT2 TOR yeast	LAP4 cherry2	MEP2 cherry2	RPL19A-GFP pick2	CIT2-GFP pick2	AGP1-GFP pick2	Yeast autofluor
Cc1cccc(NC(=O)C(C)C(=O)c2ccccc2)c1 (stereo unspecified)	i	105	96	102	105	101	105	108	98	108	95	x
COc1ccc(CNC(=O)C2CCCN(S(=O)(=O)N3CCC(C)CC3)C2)c(OC)c1 (stereo unspecified)	u	94	85	94	92	102	x	x	x	x	x	x
Cc1sc(/C=C2\C(=O)ON=C2c2ccccc2)cc1Br	x	103	91	91	103	98	99	102	98	106	99	0
COc1ccc(/C=N/n2cnc3c([nH]c4ccc(Br)cc43)c2=O)cc1CN1CCOCC1	x	95	97	95	99	91	x	x	x	x	x	x
O=C(NC(=S)NNC(=O)c1cnccn1)c1ccc(Cl)cc1	+	112	181*	109	117	102	x	x	x	x	x	2
Cc1nn2c(NCc3ccccn3)c3c(nc2c1-c1ccccc1)CCC3	u	94	152*	72	118	70	x	x	x	x	x	2.7
CCS(=O)(=O)c1ccc2c(c1)N(S(=O)(=O)c1cccs1)CC(C(=O)O)O2 (stereo unspecified)	i	97	105	109	98	125	x	x	x	x	x	x
CC(C)[C@@]1(c2ccc(Cl)cc2)ON(c2ccccc2C(F)(F)F)C1=O	x	57	96	20	147	u	102	98	102	107	97	-0.1
O=C(Nc1ccc(F)c(Cl)c1)c1cc(C2CCCCN2C(=O)CCCc2ccccc2)on1 (stereo unspecified)	i	x	x	x	x	x	x	x	x	x	x	x
O=C(Nc1ccccc1Cl)C(Cl)C(=O)c1ccccc1 (stereo unspecified)	i	x	x	x	x	x	110	98	104	111	99	x
